# Screening data (PubChem BioAssay)
# Gal4-VP16 FLuc – counter-screen for ROR gamma inhibitors: Gal4-VP16 reporter; Potency, µM (titrated, usually from 53.6 µM), inactives show top-dose activity, negative = inhibition, actives largely listed as inhibitors; AID 2546; Drosophila S2 Gal4-VP16 UAS-luciferase, luminescence, 20 h; actives 3.5% (n = 310,000);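 further: Gal4-VP16 expression switched on by copper sulfate through the metallothionein promoter; potency means the concentration at half of the fitted maximal effect; nearly all actives have a fitted effect of over 50% in size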
# RORg inh – ROR gamma (mouse) transcription inhibition; P51450; Drosophila S2 Gal4-RORgamma UAS-luciferase reporter, 20 h; Potency, µM (titrated, usually from 53.6 µM), for the others: at the top dose activity change, negative = inhibition, hits mostly inhibitors; actives 5.4% (n = 310,000); AID 2551; further: potency means the concentration at half of the fitted maximal effect; nearly all actives have a fitted effect of over 60% in size
#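 Luciferase reporter read in Schneider cells carrying Gal4-RORγ (mouse) and UAS-Photinus luciferase; cells given compound 1 h before 700 uM copper sulfate induction, then incubated 20 h at ambient temperature.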
# TDP1 cell CPT – DT40-hTDP1 cell growth loss with CPT; chicken DT40 Tdp1-/-;hTDP1 cells + 20 nM CPT, ATP luminescence, 48 h; actives 12% (n = 420,000); Potency, µM (series often up to 46.2 µM), inactives show top-dose activity change, negative = growth inhibition, actives largely listed as inhibitors; further: potency means the concentration at half of the fitted maximal effect; nearly all actives have a fitted effect of over 55% in size
#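 Chicken DT40 Tdp1-/- cells complemented with human TDP1, 400 cells/well, exposed to compounds plus 20 nM camptothecin for at least 48 h at 37 C; viability read as ATP content by CellTiter-Glo luminescence.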
# IL-1B inflam inh – inflammasome signaling inhibition, IL-1 beta readout; THP-1 LPS/ATP IL-1B secretion, AlphaLISA, 16 h; active compounds read low; activity change, % at 57.5 µM; actives 4.7% (n = 360,000); in the data active means activity change below about -50%; inconclusive means mostly about -30% to -49%
#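 THP-1 cells pretreated 1 hr with compounds (up to 57.5 uM final), then stimulated with LPS (250 ng/mL final) plus ATP (1.25 mM final); secreted IL-1B measured by AlphaLISA after 16 hr, decreased signal indicating inhibition.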
# ELG1 DNA repair – blocks ELG1-dependent DNA repair in HEK293T cells. AID 504467. Potency, µM (titrated, usually from 46.1 µM), for the others: top-dose activity change, negative = inhibition, usual class: inhibitors. HEK293T ELG1-luciferase reporter, luminescence, 16 h; DNA damage induced by 5-fluorouridine. actives 2.3% (n = 330,000); further: potency means the concentration at half of the fitted maximal effect; nearly all actives have a fitted effect of over 55% in size
#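 Cells (2,000 per well) received 5-fluorouridine plus test compound or DMSO and were incubated 16 hr at 37 °C, 5% CO2. Luciferase activity was read by luminescence 30 min after ONE-Glo addition; signal suppression marked inhibition of damage-induced ELG1 function.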
# DT40 TDP1 no CPT – qHTS for Inhibitors of human tyrosyl-DNA phosphodiesterase 1 (TDP1): qHTS in cells in absence of CPT; actives 15% (n = 420,000); Potency, µM (titrated, usually from 46.2 µM), inactives show top-dose activity change, negative = growth inhibition, usual class: inhibitors; DT40 Tdp1-/- hTDP1 cells, no CPT, ATP luminescence, 48 h; AID 686978, 2013; further: potency means the concentration at half of the fitted maximal effect; nearly all actives have a fitted effect of over 55% in size
#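 Seeded 400 DT40-hTDP1 cells/well (vehicle DMSO, no 20 nM CPT); pinned compounds; ≥48 hr at 37 °C; CellTiter-Glo luminescence as viability measure.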
# ELG1 FLuc counter – luciferase inhibition in cell-free luciferin readout for ELG1 hits; cell-free firefly luciferase luminescence counter-screen, ViewLux; shares compounds with ELG1 DNA repair; Potency, µM (highest dose often 46.1 µM), for the others: at the highest dose activity change, negative = inhibition, hits mostly inhibitors; actives 3% (n = 350); further: potency means the concentration at half of the fitted maximal effect
# ELG1-Luc inh – inhibits ELG1-dependent DNA repair in HEK293T cells, confirmed; actives 68% (n = 670); HEK293T ELG1-luciferase levels, luminescence; cells co-treated with 5-fluorouridine; shares compounds with ELG1 DNA repair; Potency, µM (doses to about 46.1 µM), for inactives: top-dose activity change, negative = inhibition, usual class: inhibitors; further: potency means the concentration at half of the fitted maximal effect; nearly all actives have a fitted effect of over 55% in size
# Target sequence (Q96QE3 whole entry, looked up): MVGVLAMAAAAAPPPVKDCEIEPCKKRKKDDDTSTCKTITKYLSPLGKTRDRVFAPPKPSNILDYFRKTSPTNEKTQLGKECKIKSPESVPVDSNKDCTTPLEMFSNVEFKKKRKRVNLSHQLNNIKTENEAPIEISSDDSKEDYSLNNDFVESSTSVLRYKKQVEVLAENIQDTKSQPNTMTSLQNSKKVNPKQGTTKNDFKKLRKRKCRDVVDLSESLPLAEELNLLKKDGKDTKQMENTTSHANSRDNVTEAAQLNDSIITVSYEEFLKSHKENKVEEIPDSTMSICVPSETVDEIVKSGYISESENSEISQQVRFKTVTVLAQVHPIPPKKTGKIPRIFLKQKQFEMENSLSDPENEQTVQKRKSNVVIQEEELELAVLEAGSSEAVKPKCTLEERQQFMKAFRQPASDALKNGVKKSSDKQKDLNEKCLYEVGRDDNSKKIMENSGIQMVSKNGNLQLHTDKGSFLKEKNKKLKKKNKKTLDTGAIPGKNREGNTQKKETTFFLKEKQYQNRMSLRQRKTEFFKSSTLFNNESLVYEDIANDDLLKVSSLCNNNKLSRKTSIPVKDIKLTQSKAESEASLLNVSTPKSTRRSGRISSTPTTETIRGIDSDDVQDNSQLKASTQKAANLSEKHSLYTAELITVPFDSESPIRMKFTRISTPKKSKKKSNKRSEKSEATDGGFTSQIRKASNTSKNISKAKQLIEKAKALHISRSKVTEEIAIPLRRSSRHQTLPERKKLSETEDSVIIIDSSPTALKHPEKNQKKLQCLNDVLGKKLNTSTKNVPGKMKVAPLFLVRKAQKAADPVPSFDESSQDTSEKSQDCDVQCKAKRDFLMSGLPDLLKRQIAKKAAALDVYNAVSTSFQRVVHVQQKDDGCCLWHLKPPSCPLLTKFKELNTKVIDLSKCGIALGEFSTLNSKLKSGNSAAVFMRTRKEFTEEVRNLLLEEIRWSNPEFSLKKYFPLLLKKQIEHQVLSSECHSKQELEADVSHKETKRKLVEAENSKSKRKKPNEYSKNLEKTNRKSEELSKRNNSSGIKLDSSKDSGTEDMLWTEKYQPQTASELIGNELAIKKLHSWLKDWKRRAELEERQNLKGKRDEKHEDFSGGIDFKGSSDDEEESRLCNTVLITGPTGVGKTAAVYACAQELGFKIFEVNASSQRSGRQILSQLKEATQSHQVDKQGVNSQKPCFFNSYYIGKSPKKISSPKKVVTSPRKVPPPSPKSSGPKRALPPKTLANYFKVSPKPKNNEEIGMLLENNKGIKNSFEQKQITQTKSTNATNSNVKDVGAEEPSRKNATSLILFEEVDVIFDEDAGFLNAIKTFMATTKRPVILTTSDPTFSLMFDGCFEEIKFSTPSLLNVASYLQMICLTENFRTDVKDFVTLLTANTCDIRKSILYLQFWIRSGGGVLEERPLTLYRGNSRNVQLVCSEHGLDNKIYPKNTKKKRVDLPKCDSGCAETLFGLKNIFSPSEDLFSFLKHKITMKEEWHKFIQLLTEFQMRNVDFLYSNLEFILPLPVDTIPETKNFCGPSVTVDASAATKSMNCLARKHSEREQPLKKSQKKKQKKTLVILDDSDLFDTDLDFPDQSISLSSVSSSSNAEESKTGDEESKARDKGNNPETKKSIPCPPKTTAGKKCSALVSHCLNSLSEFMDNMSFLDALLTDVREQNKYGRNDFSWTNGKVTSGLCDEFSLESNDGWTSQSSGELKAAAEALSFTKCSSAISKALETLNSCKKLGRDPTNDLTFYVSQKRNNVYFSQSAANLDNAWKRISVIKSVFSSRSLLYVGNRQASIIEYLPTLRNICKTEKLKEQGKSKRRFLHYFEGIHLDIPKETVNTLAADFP
# ELG1-Luc MMS – MMS-stimulated human ELG1 repair inhibition, confirmed. HEK293T luciferase-tagged ELG1 level, MMS stimulated. Potency, µM (top dose mostly 46.1 µM), for the others: top-dose activity change, negative = inhibition, actives largely listed as inhibitors. AID 624249. actives 53% (n = 670). shares compounds with ELG1 DNA repair; further: potency means the concentration at half of the fitted maximal effect; nearly all actives have a fitted effect of over 60% in size
# ELG1 5FU viab – confirmation of ELG1 repair inhibitors: viability with 5FU; Potency, µM (highest dose often 46.1 µM), for inactives: top-dose activity change, negative = viability loss, most hits filed as cytotoxic; shares compounds with ELG1 DNA repair; cell viability with 5-FU, ELG1-dependent repair; AID 624250; 670 tested, under 10 active;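 further: ELG1-luc HEK293T cells cotreated with 5-fluorouridine at 10 µM final; potency means the concentration at half of the fitted maximal effect; viability measured 16 h after compound addition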
# ELG1 MMS viab – confirmation of ELG1 repair inhibitors: viability with MMS; shares compounds with ELG1 DNA repair; Cell viability with MMS, ELG1-dependent DNA repair; Potency, µM (doses to about 46.1 µM), inactives show at the highest dose activity change, negative = viability loss, hits mostly cytotoxic; actives 33% (n = 670);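 further: ELG1-luc HEK293T cells co-treated with 10 µM MMS; potency means the concentration at half of the fitted maximal effect; viability read 16 h after compound addition; nearly all actives have a fitted effect of over 60% in size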
# ELG1 unstim viab – counter-screen for ELG1 repair inhibitors: unstimulated cell viability; shares compounds with ELG1 DNA repair; cell viability counter-screen, unstimulated, luminescence; Potency, µM (top dose mostly 45.9 µM), for the others: at the top dose activity change, negative = loss of viability, most hits filed as cytotoxic; actives 8% (n = 900); AID 624252;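 further: potency means the concentration at half of the fitted maximal effect; compound exposure lasted 16 hours before reading; nearly all actives have a fitted effect of over 55% in size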
# FLuc enzyme – firefly luciferase inhibition counter-screen | shares compounds with ELG1 DNA repair | purified firefly luciferase, luminescence counter-screen | Potency, µM (titrated, usually from 57.5 µM), without a hit: top-dose activity, negative = inhibition, actives largely listed as inhibitors | actives 10% (n = 350); further: potency means the concentration at half of the fitted maximal effect
# Numbers without * were called inactive; ? = inconclusive; / = no result given; [ ] = another dose, or the depositor's remark. Shown are actives, neighbours in structure and some others; about 21% of the full set was active somewhere. Unless noted, the call rests on the fitted dose curve; in most records, active means well fitted curve in the direction sought with a large enough effect; inconclusive means small, poorly fitted or top-dose-only effect, or another doubt; inactive means no such curve, though single readings can be large; an effect the other way counts as inactive or inconclusive. On the % scale 0 is the no-effect control and ±100 the full control effect.
SMILES,Gal4-VP16 FLuc,RORg inh,TDP1 cell CPT,IL-1B inflam inh,ELG1 DNA repair,DT40 TDP1 no CPT,ELG1-Luc inh,ELG1-Luc MMS,ELG1 5FU viab,ELG1 MMS viab,ELG1 unstim viab,others
COc1cc(C=O)ccc1OCCCOc1ccccc1[N+](=O)[O-],?,-44%,6%,-3,?,-2%,/,/,/,/,/,
Cn1cc(C(=O)N/N=C/c2c(O)ccc3ccccc23)ccc1=O,-5%,-13%,5.2µM*,122,2.3µM*,3.7µM*,?,3.1µM*,-15%,14µM*,?,
COc1ccc(C(=O)OCC(=O)c2ccco2)cc1[N+](=O)[O-],/,/,4%,-10,/,1%,/,/,/,/,/,
CCCNC(=O)c1ccc(N2CCC3(CC2)CC(c2ccccc2)=NO3)c(NC(=O)c2cccc(OC)c2)c1,0%,0%,?,8,4.6µM*,13µM*,5µM*,?,?,3%,?,
Cc1ccc(Cn2c(-n3nc(C)cc3C)nc3c2c(=O)[nH]c(=O)n3C)cc1,13%,2%,?,4,2%,-23%,/,/,/,/,/,
COc1cccc(N2C(=O)C(c3ccccc3)=C(c3nc4ccccc4s3)C2NC(C)=O)c1 (configuration not stated),7%,-5%,?,0,2.3µM*,?,3.2µM*,3%,?,-2%,-3%,ELG1 FLuc counter=3%;FLuc enzyme=-16%
O=c1c2ccccc2oc2ccc(-c3ccc4cc[nH]c4c3)cc12,/,/,?,10,?,?,/,/,/,/,?,ELG1 FLuc counter=94%;FLuc enzyme=0.41µM*
Nc1ncnc(N2CCc3ccccc32)c1[N+](=O)[O-],1%,-25%,5.8µM*,-1,1.8µM*,7.3µM*,1.6µM*,7.9µM*,-10%,-3%,-19%,
